The supplement of paper PMC8728848
Many of the other results were omitted from the sample, so the strongest signals are more common in it than they were.

Legend:
Test in all cases: glycan array binding signal (z-score within array); higher = stronger binding
Details in all cases: glycan notation: IUPAC condensed, linker removed
[1] = molecular target: GlcNAc(a1-4)Gal(b1-4)GlcNAc(b1-3)Gal(b1-4)Glc
Outline: (§1)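 Arrays were curated from the Consortium for Functional Glycomics database, 3228 in total, and kept only where the protein sequence was available. Binding is expressed as a within-array Z-score. This score was averaged across arrays of the same protein sequence at different concentrations or buffers and across linkers, and negative values can be read as non-binding.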

[2] = molecular target: GlcNAc(b1-2)Man(a1-3)[GlcNAc(b1-2)Man(a1-6)]Man(b1-4)GlcNAc(b1-4)[Fuc(a1-6)]GlcNAc
Outline: as §1

[3] = molecular target: GlcNAc(b1-2)[GlcNAc(b1-6)]Man(a1-6)[GlcNAc(b1-2)Man(a1-3)]Man(b1-4)GlcNAc(b1-4)[Fuc(a1-6)]GlcNAc
Outline: as §1

[4] = molecular target: GlcNAc(b1-3)Gal(b1-4)GlcNAc(b1-2)Man(a1-3)[GlcNAc(b1-3)Gal(b1-4)GlcNAc(b1-2)Man(a1-6)]Man(b1-4)GlcNAc(b1-4)[Fuc(a1-6)]GlcNAc
Outline: as §1

[5] = molecular target: GlcNAc(b1-3)Gal(b1-4)GlcNAc(b1-3)Gal(b1-4)GlcNAc
Outline: as §1

[6] = molecular target: GlcNAc(b1-3)Gal(b1-4)GlcNAc(b1-3)Gal(b1-4)GlcNAc(b1-3)Gal(b1-4)GlcNAc(b1-3)Gal(b1-4)GlcNAc(b1-2)Man(a1-3)[GlcNAc(b1-3)Gal(b1-4)GlcNAc(b1-3)Gal(b1-4)GlcNAc(b1-3)Gal(b1-4)GlcNAc(b1-3)Gal(b1-4)GlcNAc(b1-2)Man(a1-6)]Man(b1-4)GlcNAc(b1-4)[Fuc(a1-6)]GlcNAc
Outline: as §1

GlcNAc(b1-3)GalNAc = molecular target: GlcNAc(b1-3)GalNAc
Outline: as §1

[7] = molecular target: GlcNAc(b1-4)GlcNAc(b1-4)GlcNAc
Outline: as §1

[8] = molecular target: Kdn(a2-3)Gal(b1-4)[Fuc(a1-3)]GlcNAc
Outline: as §1

[9] = molecular target: Man(a1-2)Man(a1-3)[Man(a1-2)Man(a1-6)]Man(a1-6)[Man(a1-2)Man(a1-2)Man(a1-3)]Man
Outline: as §1

[10] = molecular target: Man(a1-2)Man(a1-3)[Man(a1-6)]Man(a1-6)[Man(a1-2)Man(a1-3)]Man(b1-4)GlcNAc(b1-4)GlcNAc
Outline: as §1

[11] = molecular target: Man(a1-3)[Man(a1-6)]Man(b1-4)GlcNAc(b1-4)[Fuc(a1-6)]GlcNAc
Outline: as §1

[12] = molecular target: Neu5Ac(a2-3)Gal(b1-4)GlcNAc(b1-2)Man(a1-3)[GlcNAc(b1-4)][Neu5Ac(a2-3)Gal(b1-4)GlcNAc(b1-2)Man(a1-6)]Man(b1-4)GlcNAc(b1-4)GlcNAc
Outline: as §1

[13] = molecular target: Neu5Ac(a2-3)Gal(b1-4)GlcNAc(b1-3)Gal(b1-4)GlcNAc(b1-3)Gal(b1-4)GlcNAc
Outline: as §1

[14] = molecular target: Neu5Ac(a2-3)Gal(b1-4)[Fuc(a1-3)]GlcNAc(b1-6)[Gal(b1-3)]GalNAc
Outline: as §1

[15] = molecular target: Neu5Ac(a2-3)[GalNAc(b1-4)]Gal(b1-4)Glc
Outline: as §1

[16] = molecular target: Neu5Ac(a2-3)[GalNAc(b1-4)]Gal(b1-4)GlcNAc(b1-3)GalNAc
Outline: as §1

[17] = molecular target: Neu5Ac(a2-6)Gal(b1-3)GlcNAc(b1-3)[Gal(b1-4)GlcNAc(b1-6)]Gal(b1-4)Glc
Outline: as §1

[18] = molecular target: Neu5Ac(a2-6)Gal(b1-4)GlcNAc
Outline: as §1

[19] = molecular target: Neu5Ac(a2-6)Gal(b1-4)GlcNAc(b1-2)Man(a1-3)[Gal(b1-4)GlcNAc(b1-2)Man(a1-6)]Man(b1-4)GlcNAc(b1-4)GlcNAc
Outline: as §1

[20] = molecular target: Neu5Ac(a2-6)Gal(b1-4)GlcNAc(b1-2)Man(a1-3)[Man(a1-6)]Man(b1-4)GlcNAc(b1-4)GlcNAc
Outline: as §1

[21] = molecular target: Neu5Ac(a2-6)Gal(b1-4)GlcNAc(b1-2)Man(a1-3)[Neu5Ac(a2-6)Gal(b1-4)GlcNAc(b1-2)Man(a1-6)]Man(b1-4)GlcNAc(b1-4)[Fuc(a1-6)]GlcNAc
Outline: as §1

[22] = molecular target: Neu5Ac(a2-6)Gal(b1-4)GlcNAc(b1-3)Gal(b1-4)GlcNAc(b1-3)GalNAc
Outline: as §1

[23] = molecular target: Neu5Ac(a2-8)Neu5Ac(a2-3)Gal(b1-4)GlcNAc
Outline: as §1

[24] = molecular target: Neu5Gc(a2-3)Gal(b1-3)[Fuc(a1-4)]GlcNAc
Outline: as §1

[25] = molecular target: Neu5Gc(a2-3)Gal(b1-4)GlcNAc
Outline: as §1

B1: LCA (Lens culinaris), P02870 (protein)
chain: MASLQTQMISFYLIFLSILLTTIFFFKVNSTETTSFSITKFSPDQKNLIFQGDGYTTKGKLTLTKAVKSTVGRALYSTPIHIWDRDTGNVANFVTSFTFVIDAPSSYNVADEFTFFIAPVDTKPQTGGGYLGVFNSKEYDKTSQTVAVEFDTFYNAAWDPSNKERHIGIDVNSIKSVNTKSWNLQNGERANVVIAFNAATNVLTVTLTYPNSLEEENVTSYTLNEVVPLKDVVPEWVRIGFSATTGAEFAAHEVHSWSFHSELGGTSSSKQAADA
glycan array binding signal (z-score) [1]: -0.135
glycan array binding signal (z-score) [2]: 5.54
glycan array binding signal (z-score) [3]: 8.45
glycan array binding signal (z-score) [4]: 5.29
glycan array binding signal (z-score) [5]: -0.199
glycan array binding signal (z-score) [6]: 3.94
glycan array binding signal (z-score) (GlcNAc(b1-3)GalNAc): -0.209
glycan array binding signal (z-score) [7]: -0.184
glycan array binding signal (z-score) [8]: -0.228
glycan array binding signal (z-score) [9]: 1.19
glycan array binding signal (z-score) [10]: 2.09
glycan array binding signal (z-score) [11]: 6.07
glycan array binding signal (z-score) [12]: -0.262
glycan array binding signal (z-score) [13]: -0.228
glycan array binding signal (z-score) [14]: -0.145
glycan array binding signal (z-score) [15]: -0.235
glycan array binding signal (z-score) [16]: 0.102
glycan array binding signal (z-score) [17]: -0.232
glycan array binding signal (z-score) [18]: -0.202
glycan array binding signal (z-score) [19]: -0.188
glycan array binding signal (z-score) [20]: -0.239
glycan array binding signal (z-score) [21]: 4.04
glycan array binding signal (z-score) [22]: -0.224
glycan array binding signal (z-score) [23]: -0.237
glycan array binding signal (z-score) [24]: -0.207
glycan array binding signal (z-score) [25]: -0.219
